Hits are enriched below; roughly 3.4% of the tested compounds scored in any of these assays.
MEKK3 PB1 HTS – modulators of MEKK3-MEK5 PB1 binding, primary screen, biochemical, wildtype MEKK3, multiplex bead flow cytometry, Alexa488-MEK5 | actives 1.4% (n = 290,000) | binding response (% of control), % at 10 µM | AID 1529, 2009 | bead-based flow cytometry, Alexa488-MEK5 binding to MEKK3; actives lie on both sides; 0 = blocked by unlabeled MEK5, 100 = vehicle | Mitogen-activated protein kinase kinase kinase 3 (Homo sapiens), Q99759;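 active = binding response more than 3 SD above or below the average of its plate-row segment, actives on both sides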;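 also: Alexa488 bead fluorescence after subtracting the streptavidin-only scavenger bead signal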
TMEM16A inh – TMEM16A chloride channel inhibitors, primary screen, cell-based, HTS. HEK293 TMEM16A/YFP iodide influx fluorescence, ionomycin. actives 1.2% (n = 310,000). normalized B-score (activity score, 25-100; higher = stronger inhibition) at 10 µM;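 active = ratio plate-corrected score three or more library SD toward inhibition, starting fluorescence score within five deviations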;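 also: score derived from kinetic fluorescence span divided by baseline fluorescence per well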
Target sequence (Q8BHY3 whole entry, looked up): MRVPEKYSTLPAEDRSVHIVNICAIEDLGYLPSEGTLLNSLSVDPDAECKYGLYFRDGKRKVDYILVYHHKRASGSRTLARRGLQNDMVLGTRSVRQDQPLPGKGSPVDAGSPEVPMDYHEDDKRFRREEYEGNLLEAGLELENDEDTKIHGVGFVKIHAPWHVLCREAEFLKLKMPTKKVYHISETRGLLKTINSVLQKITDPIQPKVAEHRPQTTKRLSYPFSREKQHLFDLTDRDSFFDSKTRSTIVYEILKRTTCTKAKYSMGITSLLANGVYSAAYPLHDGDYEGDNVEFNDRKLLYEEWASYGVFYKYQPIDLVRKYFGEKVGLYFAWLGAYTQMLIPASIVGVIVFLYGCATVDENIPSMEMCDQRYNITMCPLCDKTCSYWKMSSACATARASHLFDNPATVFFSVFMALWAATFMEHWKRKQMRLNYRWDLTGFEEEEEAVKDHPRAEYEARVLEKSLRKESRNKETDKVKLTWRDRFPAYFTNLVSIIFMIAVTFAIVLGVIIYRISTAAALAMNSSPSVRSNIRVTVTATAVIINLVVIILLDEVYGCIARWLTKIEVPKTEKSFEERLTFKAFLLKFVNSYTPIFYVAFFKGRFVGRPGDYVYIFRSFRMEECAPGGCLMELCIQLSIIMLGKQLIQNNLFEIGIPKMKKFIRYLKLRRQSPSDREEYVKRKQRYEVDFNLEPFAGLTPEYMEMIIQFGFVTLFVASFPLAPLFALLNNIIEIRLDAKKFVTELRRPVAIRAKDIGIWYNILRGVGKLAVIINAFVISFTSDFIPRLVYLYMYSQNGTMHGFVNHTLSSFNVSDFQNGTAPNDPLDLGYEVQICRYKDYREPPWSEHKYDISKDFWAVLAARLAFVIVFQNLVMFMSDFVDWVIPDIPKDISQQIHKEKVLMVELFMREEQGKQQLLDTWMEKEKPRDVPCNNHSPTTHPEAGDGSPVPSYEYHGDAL
NTR1 agonist – agonists of human NTR1, primary screen, imaging, U2OS cells, beta-arrestin-GFP, high content. Neurotensin receptor type 1 (Homo sapiens), P30989. NTR1-U2OS beta-arrestin-GFP spot imaging, agonist mode. activation, % at 20 µM. actives 0.17% (n = 330,000). AID 493036, 2011;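 active = activation at or above 40% of the spot to cytoplasm intensity ratio, with at least 20 cells analyzed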;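 also: 0% = DMSO without peptide and 100% = 100 nM NTR1 peptide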
ANO1 activ – TMEM16A chloride channel activators or potentiators, primary screen, cell-based, HTS; actives 0.3% (n = 340,000); B-score at 10 µM; HEK293 TMEM16A/YFP-H148Q/I152L, iodide quench fluorescence; hits give low values; Anoctamin-1 (Mus musculus), Q8BHY3;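 active = fluorescence-ratio B-score plate-corrected deviation score at least 3 library SD below zero, with starting fluorescence score within 5 deviations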;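 also: channel opened by trigger with iodide after compound preincubation; score built on the fluorescence ratio of max minus min over baseline; more negative score means more quench and so TMEM16A activation or potentiation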
MEKK2wt PB1 HTS – modulators of MEK5 binding to wildtype MEKK2, primary screen, biochemical, multiplex bead flow cytometry, Alexa488-MEK5 | Mitogen-activated protein kinase kinase kinase 2 (Homo sapiens), Q9Y2U5 | Alexa488-MEK5 binding to MEKK2 WT; actives lie on both sides | binding response (% of control), % at 10 µM | actives 1.1% (n = 290,000) | AID 1531, 2009; in the data active = binding response below about 67% or above about 130%
MEKK2mut PB1 HTS – MEK5 binding signal on mutant MEKK2 PB1, primary screen, biochemical, multiplex bead flow cytometry, Alexa488-MEK5; actives 0.35% (n = 290,000); percent response, % at 10 µM; Alexa488-MEK5 binding to MEKK2 mutant; in the data active = percent response above about 24%, passing the limit was not always enough
MEKK2wt confirm – modulators of MEK5 binding to wildtype MEKK2, confirmation, biochemical, single concentration, multiplex bead flow cytometry | shares compounds with MEKK3 PB1 HTS | Alexa488-MEK5 binding to MEKK2 WT; actives lie on both sides | binding response (% of control), % at 10 µM | actives 2.4% (n = 5,900); in the data active = binding response below about 16% or above about 210%; inactive = in between
MEKK2mut-MEK5 – mutant MEKK2 PB1-MEK5 binding signal retest – biochemical, single concentration, multiplex bead flow cytometry, confirmation. shares compounds with MEKK3 PB1 HTS. Alexa488-MEK5 binding to MEKK2 mutant. percent response, % at 10 µM. actives 2% (n = 5,900). AID 1893, 2009; in the data active = percent response mostly above about 71%, no sharp cut-off; inactive = mostly below about 38%;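 also: higher means compound restores mutant binding toward wildtype level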
MEKK3-MEK5 inh – MEKK3 wild-type PB1 binding to MEK5, inhibitors, confirmation, biochemical, bead multiplex flow cytometry, single concentration, wildtype; AID 1894, 2009; actives 1.8% (n = 5,900); shares compounds with MEKK3 PB1 HTS; binding response (% of control), % at 10 µM; Alexa488-MEK5 binding to MEKK3; hits give low values;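 active = binding response below 72% of control, or above a set upper limit, though filed actives all read lower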;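 also: 100% = DMSO only wells and 0% = binding blocked by excess unlabeled MEK5; lower values mean stronger disruption of MEK5 binding to MEKK3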
* = called active by the depositor; i = inactive; · = no result shown; [ ] = dose if it differs, or a comment.

SMILES | MEKK3 PB1 HTS | TMEM16A inh | NTR1 agonist | ANO1 activ | MEKK2wt PB1 HTS | MEKK2mut PB1 HTS | MEKK2wt confirm | MEKK2mut-MEK5 | MEKK3-MEK5 inh
CC(C)CC(=O)N=C1SC2CS(=O)(=O)CC2N1Cc1ccccc1 (stereo unspecified) | 195.0* | i | 0.9 | i | 114.0 | 1.0 | 97.0 | -8.0 | 98.0
CCCN(C(=O)c1ccco1)c1nnc(-c2cccc(C)c2)s1 | 94.0 | i | 6.2 | i | 86.0 | -8.0 | · | · | ·
CC(=O)Nc1ccc(S(=O)(=O)NCc2ccc(C)cc2)cc1 | 126.0* | i | 0.7 | i | 122.0 | 7.0 | 97.0 | -3.0 | 95.0
COCCNC(=S)N1CCC(C(=O)c2ccc3c(c2)OCCO3)CC1 | 95.0 | i | 0.4 | i | 95.0 | -7.0 | · | · | ·
O=C(CN1C(=O)NC2(CCCCC2)C1=O)NCc1cccs1 | 154.0* | i | 2.1 | i | 109.0 | 1.0 | 99.0 | -1.0 | 96.0
CC(C)(C)N=C1C([N+](=O)[O-])=CC=C2C1=NC1(CCCCC1)N2O | 104.0 | i | 0.2 | i | 107.0 | 4.0 | · | · | ·
COCc1nnc(NS(=O)(=O)c2ccc(Cl)cc2)s1 | 103.0 | · | 0.3 | i | 102.0 | 3.0 | · | · | ·
CCN(C(=O)COC(=O)C12CC3CC(CC(O)(C3)C1)C2)c1c(N)n(Cc2ccccc2)c(=O)[nH]c1=O | · | · | · | i | · | · | · | · | ·
Cc1nc2ccccc2n1S(=O)(=O)c1ccc(F)cc1 | 96.0 | i | -0.5 | i | 98.0 | 3.0 | · | · | ·
Cc1ccc(C)c(NC(=S)N=Nc2c(O)n(C)c3ccc(S(=O)(=O)N4CCOCC4)cc23)c1 | 62.0*[inhibitor] | i | 0.3 | i | 102.0 | 1.0 | 81.0 | -12.0 | 83.0
NC(=O)C1(N2CCCCC2)CCN(C(=S)Nc2ccc(F)c(Cl)c2)CC1 | 102.0 | i | 1.2 | i | 99.0 | 1.0 | · | · | ·
Cc1c(Br)c(C(F)(F)F)nn1CC(=O)NCc1ccccc1 | 132.0* | i | 1.0 | i | 102.0 | 0.0 | 91.0 | -6.0 | 93.0
COc1ccc2c3c([nH]c2c1)C(C)N(C(C)=O)CC3 (stereo unspecified) | 94.0 | i | 2.1 | i | 97.0 | 1.0 | · | · | ·
NS(=O)(=O)c1ccc(CCNC(=O)COC(=O)c2nc(Cl)ccc2Cl)cc1 | · | · | 3.6 | i | · | · | · | · | ·
Cc1sc2nc(CSC(C)C(=O)NC3(C#N)CCCCC3)[nH]c(=O)c2c1C (stereo unspecified) | · | · | -1.4 | i | · | · | · | · | ·
CCS(=O)(=O)c1ccc2oc(SCC(=O)N3CCCCC3)nc2c1 | 48.0*[inhibitor] | i | 0.9 | i | 67.0 | -14.0 | 107.0 | 3.0 | 106.0
CC1(C)CC(=O)C(C(O)c2cccc([N+](=O)[O-])c2)C(C)(C)N1 (stereo unspecified) | 112.0 | i | 0.0 | i | 111.0 | 25.0* | 107.0 | 6.0 | 104.0
Cn1cccc1C(=O)OCC(=O)NC(=O)NC1CCCCC1 | 96.0 | i | 0.0 | i | 94.0 | -4.0 | · | · | ·
O=c1[nH]c(-c2ccccc2)c(-c2ccccc2)o1 | 103.0 | i | 0.0 | i | 104.0 | 5.0 | · | · | ·
CN(C)S(=O)(=O)c1cc(NC(=O)CN2CCN(c3ccccc3F)CC2)ccc1Cl | 104.0 | i | 0.8 | i | 102.0 | 4.0 | · | · | ·
COc1ccc2nc(NC(=O)c3sc4nc(C)cc(C)c4c3N)sc2c1 | 48.0*[inhibitor] | i | 3.4 | i | 48.0 | -11.0 | 90.0 | -5.0 | 90.0
O=C(O)CCn1c(SCc2ccccc2)nc2ccccc21 | 0.0*[inhibitor] | i | 0.3 | i | 0.0*[inhibitor] | -21.0 | 98.0 | -6.0 | 98.0
O=C(CSC1=NCCS1)Nc1cccc(F)c1 | 99.0 | i | 1.1 | i | 97.0 | -3.0 | · | · | ·
CC1CC(=O)C2=C(C1)Nc1ccccc1SC2c1ccc(F)cc1 (stereo unspecified) | 130.0* | i | 2.3 | i | 106.0 | 1.0 | 99.0 | 2.0 | 106.0
COC(=O)CSCC(=O)Nc1nnc(-c2ccccc2C)s1 | 109.0 | i | -1.8 | i | 102.0 | -3.0 | · | · | ·
SMILES | MEKK3 PB1 HTS | TMEM16A inh | NTR1 agonist | ANO1 activ | MEKK2wt PB1 HTS | MEKK2mut PB1 HTS | MEKK2wt confirm | MEKK2mut-MEK5 | MEKK3-MEK5 inh
N#Cc1ccc2ccn(CC(=O)NC3CCCCCC3)c2c1 | 101.0 | i | 1.4 | i | 99.0 | -4.0 | · | · | ·
Fc1ccc(C2=NN(c3ccccc3)C(c3ccco3)C2)cc1 (stereo unspecified) | 95.0 | i | 1.7 | i | 85.0 | -9.0 | · | · | ·
N#C/C(=C\c1ccccc1OCc1ccc(C(=O)O)cc1)c1ccccc1 | 50.0*[inhibitor] | i | -0.7 | i | 55.0 | -14.0 | 110.0 | 2.0 | 100.0
CC1(C(=O)O)CCC(C(=O)Nc2ccc(F)cc2)C1(C)C (stereo unspecified) | 100.0 | i | -0.9 | i | 101.0 | 1.0 | · | · | ·
CCOC(=O)CCC(NC(=O)CCCC(=O)NC(CCC(=O)OCC)C(=O)OCC)C(=O)OCC (stereo unspecified) | 129.0* | i | -0.3 | i | 108.0 | 1.0 | 104.0 | -1.0 | 108.0
CCCCNC(=S)N(CCN(CC)CC)Cc1cc2cc3c(cc2[nH]c1=O)OCO3 | 105.0 | i | 1.5 | i | 120.0 | 24.0* | 106.0 | 1.0 | 102.0
N=C1C=CC=C2C1=NC1(CCCCC1)N2O | 2.0*[inhibitor] | i | 0.9 | i | 2.0*[inhibitor] | -21.0 | 84.0 | -6.0 | 87.0
CC1(OC(=O)C2CCCC2)C(=O)C=C2C=C(c3ccsc3)N(C(CO)CO)C=C2C1=O (stereo unspecified) | 107.0 | i | 3.3 | i | 110.0 | 5.0 | · | · | ·
O=C(CN1C(=O)c2ccccc2S1(=O)=O)NCCc1ccc(F)cc1 | · | · | 0.5 | i | · | · | · | · | ·
O=C(O)CCS(=O)(=O)Cc1ccccc1F | 2.0*[inhibitor] | i | -1.6 | i | 2.0*[inhibitor] | -46.0 | 108.0 | 5.0 | 105.0

Screening data deposited in PubChem by several laboratories.
